Experimental data taken from PubChem BioAssay (NCATS).
Several values for one entry are separate records, joined by “and”; a condition that tells them apart may be missing. Equal values may be shown once. Values without a mark were called inactive. Records with an inconclusive call do not appear. Activity calls are given as the source filed them. Calls come from the whole dose curve; as a rule, active = well fitted curve in the direction sought with a large enough effect; inconclusive = small, poorly fitted or top-dose-only effect, or another doubt; inactive = no such curve, though single readings can be large; an effect the other way counts as inactive or inconclusive.

Assays:
[1] = target: Cytochrome P450 2C9 (Homo sapiens) (UniProt P11712); experiment: qHTS Assay for Inhibitors and Substrates of Cytochrome P450 2C9 (AID 883); note: nearly all actives have a fitted effect of over 60% in size; note: potency is the fitted concentration of half-maximal effect; for activity change, negative = inhibition: % is set by controls: 0 for no effect and ±100 for the full control effect
Method in brief: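 CYP2C9 deoxyluciferin hydroxylation, 37C, 60 min with NADPH regeneration; 10nM enzyme, 100uM Luciferin-H (KM). Glo detection reagent stopped reaction; luminescence normalized to sulphaphenazole (57uM) full inhibition.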

[2] = target: Cytochrome P450 3A4 (Homo sapiens) (UniProt P08684); experiment: qHTS Assay for Inhibitors and Substrates of Cytochrome P450 3A4 (AID 884); note: nearly all actives have a fitted effect of over 50% in size; note: potency is the fitted concentration of half-maximal effect; for activity change, negative = inhibition: series mostly up to about 57 µM; % is set by controls: 0 for no effect and ±100 for the full control effect
Method in brief: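 Luminescent readout of luciferin produced by CYP3A4 (20 nM) dealkylation of Luciferin-PPXE, 25 uM (its KM). NADPH-driven reaction ran 60 min at RT after 10 min compound preincubation; data scaled to 57 uM ketoconazole as 100% inhibition.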

[3] = target: Cytochrome P450 3A4 (Homo sapiens) (UniProt P08684); experiment: qHTS Assay for Activators of Cytochrome P450 3A4 (AID 885); note: nearly all actives have a fitted effect of over 65% in size
Method in brief: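 Human CYP3A4 dealkylates Luciferin-PPXE to luciferin, which luciferase detection converts to light. Substrate was at its KM (25uM), buffer 200mM KPO4, reaction 60 min at RT.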

[4] = target: Cytochrome P450 2C19 (Homo sapiens) (UniProt P33261); experiment: qHTS Assay for Inhibitors and Substrates of Cytochrome P450 2C19 (AID 899); note: nearly all actives have a fitted effect of over 60% in size; note: potency is the fitted concentration of half-maximal effect
Method in brief: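 In 50mM KPO4, the reaction held 5nM enzyme and KM-level (10uM) Luciferin-H EGE; it ran 60 min at 37C after NADPH regeneration and a 10 min compound preincubation. Luminescence values were scaled to 57uM ketoconazole as complete inhibition.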

[5] = target: Cytochrome P450 2D6 (Homo sapiens) (UniProt P10635); experiment: qHTS Assay for Inhibitors and Substrates of Cytochrome P450 2D6 (AID 891); note: nearly all actives have a fitted effect of over 60% in size; note: potency is the fitted concentration of half-maximal effect;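 for activity change, negative = inhibition: luciferin methyl ether substrate demethylated by CYP2D6 with NADPH regeneration; % is set by controls: 0 for no effect and ±100 for the full control effect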
Method in brief: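 Luminescent read-out of luciferin formed by 5 nM human CYP2D6 demethylating 30 uM Luciferin-ME EGE (Km level) over 60 min at room temperature after NADPH regeneration addition. Data normalized to full inhibition by 1.43 uM quinidine.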

Sequence of Cytochrome P450 3A4 (Homo sapiens) (P08684 whole entry, looked up): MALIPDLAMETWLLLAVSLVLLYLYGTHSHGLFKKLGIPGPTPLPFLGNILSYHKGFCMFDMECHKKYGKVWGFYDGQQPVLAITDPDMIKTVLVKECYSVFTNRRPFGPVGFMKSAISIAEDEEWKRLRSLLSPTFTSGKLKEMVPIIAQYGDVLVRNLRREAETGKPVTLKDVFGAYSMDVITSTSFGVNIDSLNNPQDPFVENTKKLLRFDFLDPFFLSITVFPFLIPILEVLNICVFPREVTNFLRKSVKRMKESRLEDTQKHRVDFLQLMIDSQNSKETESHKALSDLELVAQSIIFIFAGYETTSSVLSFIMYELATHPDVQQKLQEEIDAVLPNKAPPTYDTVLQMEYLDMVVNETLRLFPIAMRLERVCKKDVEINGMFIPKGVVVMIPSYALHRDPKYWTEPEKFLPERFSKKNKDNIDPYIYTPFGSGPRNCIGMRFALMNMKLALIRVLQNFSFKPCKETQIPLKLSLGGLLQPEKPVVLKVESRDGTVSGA
Sequence of Cytochrome P450 2C9 (Homo sapiens) (P11712 whole entry, looked up): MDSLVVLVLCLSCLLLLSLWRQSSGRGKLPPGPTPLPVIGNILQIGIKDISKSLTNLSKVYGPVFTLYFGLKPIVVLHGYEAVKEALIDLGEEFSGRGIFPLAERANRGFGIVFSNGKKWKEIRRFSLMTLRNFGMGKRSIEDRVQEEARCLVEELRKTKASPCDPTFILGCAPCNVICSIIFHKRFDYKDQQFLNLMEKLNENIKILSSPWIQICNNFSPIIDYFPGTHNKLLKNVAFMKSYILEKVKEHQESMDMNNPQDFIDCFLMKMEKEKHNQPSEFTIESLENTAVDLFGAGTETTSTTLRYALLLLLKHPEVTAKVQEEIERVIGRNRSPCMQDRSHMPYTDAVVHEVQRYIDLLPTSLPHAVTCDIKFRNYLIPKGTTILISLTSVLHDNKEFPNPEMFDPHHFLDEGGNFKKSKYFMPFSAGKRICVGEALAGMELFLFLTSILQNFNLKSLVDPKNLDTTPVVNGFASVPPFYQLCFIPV
Sequence of Cytochrome P450 2D6 (Homo sapiens) (P10635 whole entry, looked up): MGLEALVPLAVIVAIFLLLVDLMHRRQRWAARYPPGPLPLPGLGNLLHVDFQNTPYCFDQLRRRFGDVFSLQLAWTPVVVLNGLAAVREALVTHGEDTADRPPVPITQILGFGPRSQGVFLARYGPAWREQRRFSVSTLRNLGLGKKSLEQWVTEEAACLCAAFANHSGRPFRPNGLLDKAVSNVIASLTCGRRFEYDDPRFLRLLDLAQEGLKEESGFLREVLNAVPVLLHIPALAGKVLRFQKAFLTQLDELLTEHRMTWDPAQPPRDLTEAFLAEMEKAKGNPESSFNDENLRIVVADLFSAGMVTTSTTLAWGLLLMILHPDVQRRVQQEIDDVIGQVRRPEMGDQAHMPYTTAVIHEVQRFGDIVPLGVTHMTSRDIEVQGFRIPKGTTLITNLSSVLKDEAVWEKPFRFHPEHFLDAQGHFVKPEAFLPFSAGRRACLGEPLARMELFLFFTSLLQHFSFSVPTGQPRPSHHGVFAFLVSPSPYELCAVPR
Sequence of Cytochrome P450 2C19 (Homo sapiens) (P33261 whole entry, looked up): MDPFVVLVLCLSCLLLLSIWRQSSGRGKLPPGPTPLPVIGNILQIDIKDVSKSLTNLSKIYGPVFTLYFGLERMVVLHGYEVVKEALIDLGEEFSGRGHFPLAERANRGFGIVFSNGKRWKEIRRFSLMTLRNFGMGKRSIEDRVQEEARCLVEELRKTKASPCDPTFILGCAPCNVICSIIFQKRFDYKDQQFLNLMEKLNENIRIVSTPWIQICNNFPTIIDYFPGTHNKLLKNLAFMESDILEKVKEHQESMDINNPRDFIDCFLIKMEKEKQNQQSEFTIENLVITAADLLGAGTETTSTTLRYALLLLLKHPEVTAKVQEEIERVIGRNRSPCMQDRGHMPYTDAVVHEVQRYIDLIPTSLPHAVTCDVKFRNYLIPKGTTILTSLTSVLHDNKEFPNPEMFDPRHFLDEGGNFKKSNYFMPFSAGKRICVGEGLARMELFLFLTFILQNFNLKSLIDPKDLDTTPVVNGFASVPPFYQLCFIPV

## CCCCOC(OCCCC)[C@H](O)CSc1ccc2ccccc2c1
[1]
  Potency: 2 µM (active)
[2]
  Potency: 5.01 µM (active)
[3]
  activity change, positive = activation: -60.8% [at 11.4 µM]
[4]
  Potency: 3.16 µM (active)

## COC(=O)C/C=C\[C@@H](C)[C@@H](/C=N\O[C@@H](C)c1cc(-c2c(C)cc(C)cc2C)no1)NS(=O)(=O)c1ccc(C)cc1
[1]
  Potency: 2.51 µM (active)
[2]
  Potency: 3.16 µM (active)
[3]
  activity change, positive = activation: -103% [at 11.4 µM]
[4]
  Potency: 3.16 µM (active)

## CC1CCC2C(=O)N3C(CCC(C)[C@@H]3c3cccc(N4CCOCC4)c3)C(=O)N2C1c1cccc(N2CCOCC2)c1 (stereo partly specified)
[1]
  Potency: inactive
[2]
  Potency: 3.98 µM (active)
[3]
  activity change, positive = activation: -62.4% [at 11.4 µM]
[5]
  Potency: inactive
[4]
  Potency: inactive

## CC1(C)OC(C(O)(c2ccccc2)c2ccccc2)C(C(O)(c2ccccc2)c2ccccc2)O1 (stereo unspecified)
[1]
  Potency: inactive
[2]
  Potency: 2.51 µM (active)
[3]
  activity change, positive = activation: -63.1% [at 11.4 µM]
[5]
  Potency: inactive
[4]
  Potency: inactive

## COC(=O)C1=C(C)N(Cc2ccccc2)[C@]23O[C@](C(=O)OC)(C(=O)N2C1c1ccccc1)C1CCOC(=O)C13 (stereo partly specified)
[1]
  Potency: inactive
[2]
  Potency: 2.51 µM (active)
[3]
  activity change, positive = activation: -70.4% [at 11.4 µM]
[5]
  Potency: inactive
[4]
  Potency: inactive

## COc1cccc([C@@H]2Oc3ccc(OC)cc3/C(=N/OC[C@@H](C)[C@H](OCc3ccccc3)C(C)C)[C@@H]2O)c1
[1]
  Potency: 3.98 µM (active)
[2]
  Potency: 3.16 µM (active)
[3]
  activity change, positive = activation: -89.7% [at 11.4 µM]
[4]
  Potency: 2 µM (active)

## CC(=O)OCC1OC(C#Cc2ccccc2Cl)C=CC1OC(C)=O (stereo unspecified)
[1]
  Potency: inactive
[2]
  Potency: 3.98 µM (active)
[3]
  activity change, positive = activation: -76.5% [at 11.4 µM]
[5]
  Potency: inactive
[4]
  Potency: 3.16 µM (active)

## CC(=O)OCC1OC(C#CCCCc2ccccc2)C=CC1OC(C)=O (stereo unspecified)
[1]
  Potency: inactive
[2]
  Potency: 3.98 µM (active)
[3]
  activity change, positive = activation: -71.4% [at 11.4 µM] and -59.5% [at 11.4 µM]
[5]
  Potency: 3.98 µM (active) and 3.16 µM (active)
[4]
  Potency: inactive

## CCCCC#CC1C=CC(Oc2ccc(OC)cc2)C(CO)O1 (stereo unspecified)
[1]
  Potency: inactive
[2]
  Potency: 3.16 µM (active)
[3]
  activity change, positive = activation: -94.2% [at 11.4 µM]
[5]
  Potency: inactive
[4]
  Potency: 2 µM (active)

## COC(=O)C1=C2N(Cc3ccccc3)C(C)=C(C(=O)OC)C(c3ccccc3)N2C(=O)[C@](O)(C(=O)OC)C1 (stereo partly specified)
[1]
  Potency: inactive
[2]
  activity change, negative = inhibition: -26.5% [at 11.4 µM]
[3]
  activity change, positive = activation: -51.3% [at 11.4 µM]
[5]
  Potency: inactive
[4]
  Potency: inactive

## COC(=O)C1=C(C)N(Cc2ccccc2)C2=C3C(=O)N(C)C(=O)C3[C@@](O)(C(=O)OC)C(=O)N2C1c1ccccc1 (stereo partly specified)
[1]
  Potency: inactive
[2]
  activity change, negative = inhibition: -21.3% [at 11.4 µM]
[3]
  activity change, positive = activation: -32.3% [at 11.4 µM]
[5]
  Potency: inactive
[4]
  Potency: inactive

## CCCCC1CN2C(CCC(C)C2c2ccc(Br)cc2)C(=O)O1 (stereo unspecified)
[1]
  Potency: inactive
[2]
  Potency: 3.98 µM (active)
[3]
  activity change, positive = activation: -38.2% [at 11.4 µM] and -43.4% [at 11.4 µM] and -62.6% [at 11.4 µM]
[5]
  Potency: inactive
[4]
  Potency: 1.26 µM (active)

## C=C(C)C(O)/C=C/c1ccc(Br)cc1 (stereo unspecified)
[1]
  Potency: 3.16 µM (active)
[2]
  Potency: 3.98 µM (active)
[3]
  activity change, positive = activation: -65.3% [at 11.4 µM]
[4]
  Potency: 0.02 µM (active)
